Reference: the supplement of paper PMC6522484
± gives the standard deviation of the averaged measurements.

How the values were obtained:
DLD1 [1] = test: cell viability (CellTiter-Glo) relative to plate median (fraction of plate median); higher = more viable cells; settings: 5 µM; treatment time 24 h; reporter: 7TFP
Summary of the method: (§1)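 Colorectal cancer cell lines stably carrying lentiviral TCF/Wnt firefly luciferase reporters (7TFP or TCF4/Wnt) were plated in 384-well plates and, 24 h later, given library compounds at a final 5 µM for 24 h. Firefly luciferase or CellTiterGlo luminescence was read on parallel plates with a Tecan F500 reader. Each well's signal was normalised to the plate median in webcellHTS2 (additive, without log transformation). Values are the mean of two independent replicates.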

HCT116 = test: as above; settings: 5 µM; treatment time 24 h; reporter: TCF4/Wnt
Summary of the method: as §1

SW480 [2] = test: as above; settings: 5 µM; treatment time 24 h; reporter: 7TFP
Summary of the method: as §1

DLD1 [3] = test: TCF/Wnt firefly luciferase reporter signal relative to plate median (fraction of plate median); higher = higher Wnt reporter signal; settings: 5 µM; treatment time 24 h; reporter: 7TFP
Summary of the method: as §1

SW480 [4] = test: as above; settings: 5 µM; treatment time 24 h; reporter: 7TFP
Summary of the method: as §1

| SMILES | cell viability (DLD1 [1]) | cell viability (HCT116) | cell viability (SW480 [2]) | TCF/Wnt firefly luciferase reporter signal (DLD1 [3]) | TCF/Wnt firefly luciferase reporter signal (SW480 [4]) |
| --- | --- | --- | --- | --- | --- |
| COc1c(C)c2c(c(O)c1C/C=C(\C)CCC(=O)O)C(=O)OC2 | 1.03 ± 0.12 | 0.802 ± 0.03 | 1.03 ± 0.065 | 1.045 ± 0.0071 | 1.14 ± 0.11 |
| O=C(/C=C(\O)c1ccccc1)c1ccccc1O [2',beta-DIHYDROXYCHALCONE] | 1.07 ± 0.16 | 1.17 ± 0.16 | 1.08 ± 0.014 | 1.01 ± 0.17 | 1.1 ± 0.021 |
| CC[C@@H](C(=O)[C@@H](C)[C@@H](O)[C@H](C)CCc1ccc(C)c(O)c1C(=O)O)[C@H]1O[C@](CC)([C@H]2CC[C@](O)(CC)[C@H](C)O2)C[C@@H]1C | 0.985 ± 0.013 | 1.03 ± 0.098 | 1.02 ± 0.014 | 1.23 ± 0.099 | 1.03 ± 0.12 |
| C[C@@H]([C@H]1OC(C)(C)[C@@H](O)[C@H]1O)[C@@H]1CC[C@]2(C)C3=CC[C@H]4C(C)(C)C(=O)CC[C@]4(C)[C@H]3CC[C@@]12C | 1.1 ± 0.19 | 0.998 ± 0.1 | 1.07 ± 0.042 | 1.01 ± 0.084 | 0.884 ± 0.065 |
| Cc1occc(=O)c1O | 0.962 ± 0.0099 | 0.973 ± 0.039 | 0.936 ± 0.021 | 0.938 ± 0.1 | 0.85 ± 0.042 |
| CCOc1ccc2ccccc2c1C(=O)N[C@@H]1C(=O)N2[C@@H]1SC(C)(C)[C@@H]2C(=O)O | 0.991 ± 0.07 | 1.035 ± 0.0071 | 1.06 ± 0.071 | 1.1 ± 0.26 | 1.12 ± 0.057 |
| CCCc1nn(C)c2c(=O)[nH]c(-c3cc(S(=O)(=O)N4CCN(C)CC4)ccc3OCC)nc12 | 1 ± 0.067 | 0.981 ± 0.21 | 0.978 ± 0.013 | 1.02 ± 0.042 | 1.09 ± 0.028 |
| O=C1NCC(=O)N2CCCC12 (stereo not given) [Cyclo(glycylprolyl)] | 0.941 ± 0.037 | 0.9365 ± 0.005 | 0.959 ± 0.016 | 1.2 ± 0.085 | 0.978 ± 0.073 |
| C=CCCCCCCCCCCCC(O)CC(O)COC(C)=O (stereo not given) | 0.995 ± 0.0071 | 0.9555 ± 0.0064 | 1.005 ± 0.0071 | 0.866 ± 0.1 | 0.962 ± 0.021 |
| CC1(C)S[C@@H]2[C@H](N3C(=O)[C@@H](c4ccccc4)NC3(C)C)C(=O)N2[C@H]1C(=O)O | 1.05 ± 0.079 | 1.055 ± 0.0071 | 1.08 ± 0.071 | 1.15 ± 0.042 | 1.09 ± 0.014 |
| CC(=O)O[C@@H]1CC2C(C)(CC[C@H](O)C2(C)C)C2CC[C@]3(C)C(=CC(=O)O[C@H]3c3ccoc3)C21C (stereo partly drawn) [3beta-HYDROXYDEOXODIHYDRODEOXYGEDUNIN] | 1 ± 0.028 | 0.963 ± 0.081 | 1.02 ± 0.028 | 1.15 ± 0.12 | 1.12 ± 0.014 |
| CC(C)[C@H](NC(=O)[C@@H]1CCCN1)C(=O)N1CCNC(=O)C1=O [Prolyl-valyl-diketopiperazine] | 1.04 ± 0.12 | 1.14 ± 0.092 | 1.07 ± 0.05 | 0.919 ± 0.013 | 0.962 ± 0.021 |
| C[C@@H]1CC[C@H]2C(C(=O)O)=C[C@@H]3[C@@H](O)C(C)(C)C[C@@]132 [Pentalenic acid] | 0.966 ± 0.019 | 0.941 ± 0.016 | 1.02 ± 0.042 | 0.794 ± 0.13 | 0.98 ± 0.16 |
| COc1ccc(C(=O)CC(=O)c2ccc(C(C)(C)C)cc2)cc1 | 0.879 ± 0.2 | 0.904 ± 0.032 | 1.01 ± 0.021 | 1 ± 0.098 | 1.04 ± 0.18 |
| CON | 1.03 ± 0.093 | 1.01 ± 0.046 | 0.984 ± 0.018 | 0.982 ± 0.04 | 0.981 ± 0.027 |
| COc1ccc2c(c1)OC[C@@H](Cc1ccc(OC)c(OC)c1)[C@@H]2O | 1.03 | 1.02 ± 0.12 | 0.963 ± 0.034 | 1 ± 0.015 | 0.973 ± 0.081 |
| O=c1ccc2cc(O)c(O)cc2o1 | 1.03 ± 0.19 | 1.13 ± 0.028 | 1.04 ± 0.014 | 0.994 ± 0.066 | 0.893 ± 0.015 |
| N[C@@H](C(=O)O)[C@@H](O)[C@H](O)[C@H](O)CO | 0.989 ± 0.073 | 0.95 ± 0.021 | 1.01 ± 0.02 | 1 ± 0.14 | 0.996 ± 0.034 |
| Oc1ccc2c(c1)OC[C@]1(O)Cc3cc(O)c(O)cc3[C@H]21 | 1.01 ± 0.044 | 0.929 ± 0.085 | 0.936 ± 0.0014 | 1.15 ± 0.11 | 0.909 ± 0.024 |
| NCCCC(O)(P(=O)(O)O)P(=O)(O)O | 0.98 ± 0.028 | 0.974 ± 0.12 | 0.963 ± 0.0042 | 0.974 ± 0.12 | 1.02 ± 0.03 |
| COc1c(OC)c2occc2c2oc(=O)ccc12 | 1.004 ± 0.0085 | 0.829 ± 0.16 | 1.02 ± 0.077 | 0.802 ± 0.21 | 0.948 ± 0.011 |
| COc1ccc(-c2cc(=O)c3ccccc3o2)cc1OC | 1.07 ± 0.05 | 1.01 | 1.06 ± 0.057 | 0.906 ± 0.0099 | 1.03 ± 0.035 |
| CC(=O)c1cc2c(cc1O)OC(C)(C)C=C2 | 1.09 ± 0.099 | 1 ± 0.011 | 1.03 ± 0.014 | 0.99 ± 0.057 | 1.01 ± 0.023 |
| NNc1nncc2ccccc12 | 1.055 ± 0.0071 | 1.06 ± 0.057 | 1.055 ± 0.0071 | 1.23 ± 0.25 | 1.28 ± 0.17 |
| CN(C)CC/C=C1/c2ccccc2Sc2ccc(Cl)cc21 | 0.835 ± 0.21 | 0.98 ± 0.019 | 0.934 ± 0.016 | 1.07 ± 0.042 | 0.967 ± 0.061 |
| CN(C)CCN(Cc1cccs1)c1ccccn1 | 1.08 ± 0.028 | 1.04 ± 0.18 | 1 ± 0.015 | 1.01 ± 0.056 | 1.03 ± 0.028 |
| CC[N+](CC)(CC)CCOc1cccc(OCC[N+](CC)(CC)CC)c1OCC[N+](CC)(CC)CC | 0.9365 ± 0.0021 | 0.972 ± 0.017 | 0.945 ± 0.093 | 0.989 ± 0.1 | 0.873 ± 0.21 |
| Cc1cccc(Nc2cc(Cl)nc(SCC(=O)O)n2)c1C | 0.964 ± 0.021 | 0.999 ± 0.044 | 0.9325 ± 0.0064 | 1.09 ± 0.014 | 1.085 ± 0.0071 |
